# In the supplement of paper PMC6607015:
# Counter-ions that a name gives are not always drawn.
# Tests used:
# Details in all cases: compound concentration in added solution (µM; 5 µl added to 20 µl cells): 10; 18 h
# [1] = test system: A431; experiment: LBPA endosome anti-LBPA integrated intensity (sum per cell), Z-score; higher = more LBPA staining
# How it was run: (§1)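 In duplicate 384-well imaging plates, 3,500 HeLa MZ or A431 cells in 20 µl per well were seeded onto 5 µl of 10 µM compound solution. The cells were incubated for 18 h, fixed in 4% PFA and stained with 6C4 anti-LBPA antibody, filipin, propidium iodide and CellTracker green before four 20× images were acquired per well. Values are AcuityXpress-normalised Z-scores of per-cell integrated LBPA or filipin intensity, obtained by MetaXpress segmentation over the whole cell or in LBPA endosomes.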
# [2] = test system: HeLa MZ; experiment: as above
# How it was run: as §1
# [3] = test system: A431; experiment: whole-cell filipin (free cholesterol) integrated intensity, Z-score; higher = more cholesterol staining
# How it was run: as §1
# [4] = test system: HeLa MZ; experiment: as above
# How it was run: as §1
# [5] = test system: A431; experiment: filipin (cholesterol) integrated intensity within LBPA endosomes, Z-score; higher = more cholesterol in LBPA endosomes
# How it was run: as §1
# [6] = test system: HeLa MZ; experiment: as above
# How it was run: as §1
Compound,LBPA endosome anti-LBPA integrated intensity (z-score) [1],LBPA endosome anti-LBPA integrated intensity (z-score) [2],whole-cell filipin (z-score) [3],whole-cell filipin (z-score) [4],filipin (z-score) [5],filipin (z-score) [6]
CC(C)NC[C@@H](O)COc1ccc(CC(N)=O)cc1 [(R)-(+)-Atenolol],-0.596,-1.65,-0.23,-0.591,-0.512,-0.472
N#Cc1ccc(C(c2ccc(C#N)cc2)n2cncn2)cc1 [Letrozole],-0.371,0.276,0.375,0.337,-0.552,-0.548
COc1ccc2c3c1O[C@H]1C[C@@H](O)C=C[C@@]31CCN(C)C2 [Galanthamine hydrobromide],-0.594,-0.476,-0.752,-0.607,-0.584,-0.496
Nc1c2c(nc3ccccc13)CCCC2 [Tacrine hydrochloride],0.535,0.705,-0.59,0.0516,0.0216,0.583
C[C@]12CC[C@@H]3c4ccc(O)cc4CC[C@H]3[C@@H]1CC[C@@H]2O [Estradiol-17 beta],-0.253,0.492,-0.4,-1.01,-0.426,-0.515
CNc1ncnc2c1ncn2[C@@H]1O[C@H](CO)[C@@H](O)[C@H]1O [N6-methyladenosine],-0.364,0.218,-0.443,0.122,-0.45,-0.43
CN1CCN2c3ccccc3Cc3ccccc3C2C1 (stereo not drawn) [Mianserine hydrochloride],1.6,1.07,1.17,0.96,1.16,1.54
Cc1ncc(CO)c(CO)c1O [Pyridoxine hydrochloride],-0.469,-0.56,-0.385,-0.528,-0.475,-0.596
CC(=O)Oc1ccc(C(c2ccc(OC(C)=O)cc2)c2ccccn2)cc1 [Bisacodyl],-0.461,0.379,-0.546,0.375,-0.421,-0.162
O=C(O)CCNC(=O)c1ccc(/N=N/c2ccc(O)c(C(=O)O)c2)cc1 [Balsalazide Sodium],-0.394,-0.755,-0.213,0.475,-0.386,-0.346
NCCCCCC(=O)O [Aminocaproic acid],-0.515,-0.605,-0.556,-0.716,-0.511,-0.479
CC(C)(C#N)c1cc(Cn2cncn2)cc(C(C)(C)C#N)c1 [Anastrozole],-0.573,-1.31,-0.205,-0.00341,-0.428,-0.659
Cc1ccccc1C(OCCN(C)C)c1ccccc1 (stereo not drawn) [Orphenadrine hydrochloride],-0.188,0.0858,-0.344,1.02,0.191,0.681
CC(C)c1c(C(=O)Nc2ccccc2)c(-c2ccccc2)c(-c2ccc(F)cc2)n1CC[C@@H](O)C[C@@H](O)CC(=O)O [Atorvastatin],-0.737,-0.992,-0.0189,-0.402,-0.543,-0.45
CO[C@@]1(NC(=O)C(C(=O)O)c2ccc(O)cc2)C(=O)N2C(C(=O)O)=C(CSc3nnnn3C)CO[C@@H]21 (stereo partly drawn) [Moxalactam disodium salt],-0.477,0.127,-0.129,0.413,-0.413,-0.25
CN1C(C(=O)Nc2ccccn2)=C(O)c2ccccc2S1(=O)=O [Piroxicam],-0.541,-0.331,-0.896,-1.08,-0.561,-0.694
CCc1oc2ccccc2c1C(=O)c1cc(Br)c(O)c(Br)c1 [Benzbromarone],-0.388,-0.283,-0.536,-0.296,-0.47,-0.42
CCCc1nn(C)c2c(=O)[nH]c(-c3cc(S(=O)(=O)N4CCN(C)CC4)ccc3OCC)nc12 [Sildenafil],-0.41,-0.61,-0.134,-0.0955,-0.415,-0.257
COc1cc(OC)c(C(=O)CCCN2CCCC2)c(OC)c1 [Buflomedil hydrochloride],-0.502,0.473,-0.535,-0.534,-0.503,-0.263
CCCN(CCC)S(=O)(=O)c1ccc(C(=O)O)cc1 [Probenecid],-0.546,-0.569,-0.756,-0.679,-0.526,-0.61
C[C@]12CC[C@H]3C(=CCc4cc(O)ccc43)[C@@H]1CCC2=O [Equilin],-0.185,0.864,-0.0277,0.614,-0.251,0.186
CCCNC(=O)NS(=O)(=O)c1ccc(Cl)cc1 [Chlorpropamide],-0.658,-1.65,-0.845,-0.558,-0.591,-0.571
C=C1/C(=C\C=C2/CCC[C@]3(C)[C@@H]([C@H](C)/C=C/[C@@H](O)C4CC4)CC[C@@H]23)C[C@@H](O)C[C@@H]1O [Calcipotriene],0.563,1.43,0.734,0.316,0.659,0.179
N=C(N)NCCN1CCCCCCC1 [Guanethidine sulfate],-0.647,-1.05,-0.871,-0.0594,-0.596,-0.454

Compound,LBPA endosome anti-LBPA integrated intensity (z-score) [1],LBPA endosome anti-LBPA integrated intensity (z-score) [2],whole-cell filipin (z-score) [3],whole-cell filipin (z-score) [4],filipin (z-score) [5],filipin (z-score) [6]
CC(CCc1ccc(O)cc1)NCCc1ccc(O)c(O)c1 (stereo not drawn) [Dobutamine hydrochloride],-0.212,0.142,-0.349,-0.893,-0.473,-0.28
Cc1ccsc1/C=C/C1=NCCCN1C [Morantel tartrate],-0.53,-0.0789,-1.09,-0.906,-0.593,-0.756
CCOC(=O)C1=C[C@]2(CC)CCCN3CCc4c(n1c1ccccc41)[C@@H]32 [Vinpocetine],-0.0891,0.52,-0.413,-0.464,-0.326,-0.0256
OCCN1CCN(CCCN2c3ccccc3Sc3ccc(C(F)(F)F)cc32)CC1 [Fluphenazine dihydrochloride],2.14,0.746,-0.522,0.27,2.23,3.52
CCOC(=O)/C=C(C)/C=C/C=C(C)/C=C/c1c(C)cc(OC)c(C)c1C [Etretinate],-0.297,0.358,0.197,-0.112,-0.399,-0.321
C[C@]12C=CC(=O)C=C1CC[C@@H]1[C@@H]2C(=O)C[C@@]2(C)[C@H]1CC[C@]2(O)C(=O)CO [Prednisone],-0.485,-0.977,-0.505,0.0271,-0.452,-0.412
CC(C)[C@H](N)C(=O)OCCOCn1cnc2c(=O)nc(N)[nH]c21 [Valacyclovir hydrochloride],-0.418,0.0601,-0.723,-0.237,-0.459,-0.357
N=C(N)NCc1cccc(I)c1 [Iobenguane sulfate],-0.605,-1.1,-0.881,-0.23,-0.54,-0.449
COCCOC(=O)C1=C(C)NC(C)=C(C(=O)OC(C)C)C1c1cccc([N+](=O)[O-])c1 (stereo not drawn) [Nimodipine],-0.345,0.468,0.0525,0.629,-0.323,-0.286
CC(C)(CO)C(O)C(=O)NCCCO (stereo not drawn) [Panthenol (D)],-0.558,-0.28,-0.953,-0.974,-0.509,-0.649
CCC(=O)O[C@]1(C(=O)SCF)[C@H](C)C[C@H]2[C@@H]3C[C@H](F)C4=CC(=O)C=C[C@]4(C)[C@@]3(F)[C@@H](O)C[C@@]21C [Fluticasone propionate],-0.0811,0.00943,0.193,-0.0272,-0.0798,-0.437
CC12CC3CC(C)(C1)CC(N)(C3)C2 [Memantine Hydrochloride],-0.449,0.231,0.233,0.438,-0.349,-0.0275
CNC(=C[N+](=O)[O-])NCCSCc1ccc(CN(C)C)o1 [Ranitidine hydrochloride],-0.424,0.0515,-1.03,-1.05,-0.524,-0.559
N=C(N)c1ccc(OCCCCCOc2ccc(C(=N)N)cc2)cc1 [Pentamidine isethionate],-0.319,-1.47,-0.429,-0.57,-0.313,-0.712
Cn1c(=O)c2c(ncn2CCO)n(C)c1=O [Etofylline],-0.487,-1.05,-0.938,-1.17,-0.451,-0.58
C[C@H](O)C(=O)Nc1c(I)c(C(=O)NC(CO)CO)c(I)c(C(=O)NC(CO)CO)c1I [Iopamidol],-0.637,-1.5,-0.34,-0.1,-0.494,-0.379
C#C[C@]1(O)CC[C@H]2[C@@H]3CCc4cc(OC)ccc4[C@H]3CC[C@@]21C [Ethynylestradiol 3-methyl ether],-0.376,0.717,-0.391,0.0701,-0.42,-0.16
C[C@@H]1C[C@H]2[C@@H]3C[C@H](F)C4=CC(=O)C=C[C@]4(C)[C@@]3(F)[C@@H](O)C[C@]2(C)[C@@]1(O)C(=O)CO [Flumethasone],-0.341,-0.862,-0.0225,0.117,-0.194,-0.317
NC(=O)OCC(O)COc1ccc(Cl)cc1 (stereo not drawn) [Chlorphensin carbamate],-0.6,-2.23,-1.05,-0.894,-0.514,-0.697
CC(C(=O)O)c1cccc(Oc2ccccc2)c1 (stereo not drawn) [Fenoprofen calcium salt dihydrate],-0.519,-0.608,-0.389,-0.428,-0.476,-0.491
CN(N=O)C(=O)N[C@@H](C=O)[C@@H](O)[C@H](O)[C@H](O)CO [Streptozotocin],-0.585,-0.52,-0.71,-0.525,-0.474,-0.51
O=C(c1ccc(OCCN2CCCCC2)cc1)c1c(-c2ccc(O)cc2)sc2cc(O)ccc12 [Raloxifene hydrochloride],2.74,1.35,1.48,2.28,3.61,5.61
O=C1C(O)=C([C@H]2CC[C@H](c3ccc(Cl)cc3)CC2)C(=O)c2ccccc21 [Atovaquone],-0.63,-0.824,-0.408,-0.361,-0.555,-0.654
CC1=C(/C=C/C(C)=C/C=C/C(C)=C/C(=O)O)C(C)(C)CCC1 [Retinoic acid],-0.177,-0.508,-0.103,-0.698,-0.286,-0.43
